Assay results as given in ChEMBL document CHEMBL3988442, “University of Dundee, Small-Polar-MMV Screening Library” (2021).

These molecules were tested against AMP-activated protein kinase, AMPK (Homo sapiens) (UniProt P54646+O43741+P54619+Q9UGJ0+Q9Y478+Q13131+Q9UGI9) (assay: AMP-dependent Kinase enzyme assay. An in vitro enzyme assay that detects ADP turnover that is directly proportional to AMPK activity. This uses naive AMPK that is activated during the assay with MK-8722). Conditions: 30 µM.
Format: functional
Parameters: scale not given: direction of the effect not stated beside the values

| SMILES | Percent Effect [%] |
| --- | --- |
| CC(C)c1cc(NC(=O)Cn2ccc(=O)c3ccccc32)[nH]n1 | 4.99 |
| Cc1nccc(C2(C)CCCNC2)n1 (stereo not given) | 13.7 |
| Cc1nsc(C(=O)NCCCc2ccccc2)n1 | 1.51 |
| Cc1csc(CCNC(=O)N2CCC(n3cccc3)CC2)n1 | -3.41 |
| Cc1cc(C2CCCN(CC(=O)N3CCCc4ccccc43)C2)n[nH]1 (stereo not given) | -5.06 |
| Cc1noc(C)c1CN1CCCC1c1nnc2ccccn12 (stereo not given) | -3.49 |
| COc1ccc(CCC(C)Nc2cccc(SC)c2)cc1 (stereo not given) | -6.2 |
| CN1CCOC(CNCC(=O)NCCC2=CCCCC2)C1 (stereo not given) | -9.7 |
| Cc1nc(C)n(CC2CCCN2c2ncnc3sccc23)n1 (stereo not given) | 1.91 |
| Cc1cc(CN(C)C(=O)Nc2ccccc2C)no1 | 9.79 |
| COc1ccccc1CN1CCC(c2nccc(C)n2)C1 (stereo not given) | -3.97 |
| Cc1noc(C)c1CNC(=O)NCCC(=O)N1CCCc2ccccc21 | -2.4 |
| CCCNC(=O)CNC(=O)CC1CCCc2cc(OC)ccc21 (stereo not given) | -4.21 |
| COCc1nc(C2CC2)nn1-c1ccccc1Cl | -1.23 |
| Cc1cccc(CN2CCOCC2c2[nH]ncc2C)n1 (stereo not given) | 16.3 |
| CCn1cc(-c2cc(C(=O)N3CCOCC3)c3cc(Cl)ccc3n2)cn1 | 11.8 |
| COc1c(C)cnc(CN2CCn3c(nnc3C3CC3)C2)c1C | 8.46 |
| CCn1c(C2CCCN2Cc2noc(C(C)(C)C)n2)nc2ccccc21 (stereo not given) | 13.4 |
| Cc1ccc(C(C(=O)NC(C)(C)CN2CCCC2)N(C)C)cc1 (stereo not given) | -22.5 |
| COc1ccc(NC(=O)c2cnc(C3CCN(C)CC3)nc2C)cc1 | 3.65 |

| SMILES | Percent Effect [%] |
| --- | --- |
| CN(C)CC(=O)NC1CC(C)(C)Cc2nc(C(C)(C)C)ncc21 (stereo not given) | -0.385 |
| O=C(CC1CCCC1)NCCS(=O)(=O)N1CCN(c2ncccn2)CC1 | -1.03 |
| CN1CCC(N(Cc2ccncc2)C(=O)COCC2CCCCO2)CC1 (stereo not given) | 1.82 |
| CC(C)c1nc(CC(=O)Nc2cnccc2O)cs1 | -1.17 |
| c1ccc(N2CCC(OCC3CCCCO3)CC2)nc1 (stereo not given) | 6.76 |
| CCCc1nnc(N2CCC(N3CCN(CCO)CC3)CC2)o1 | -0.32 |
| CN(C)S(=O)(=O)N1CCC(C(O)c2ccc(Cl)cc2)CC1 (stereo not given) | 4.77 |
| Cc1nccn1-c1cccc(N2CCC(OCC3CCCCO3)CC2)n1 (stereo not given) | 6.51 |
| COCCn1ccnc1C1CCN(C(=O)CSc2nnc(C)o2)CC1 | -0.22 |
| CN1C[C@@H]2CC[C@H](C1)N(Cc1ccccc1OCCN1CCOCC1)C2 | -106 |
| CC(C)n1cc(CN(Cc2ccc(F)cc2)CC2CCCO2)cn1 (stereo not given) | 5.24 |
| Cc1cnn(C2CN(CCOc3ccccc3C#N)C2)c1 | 6.15 |
| COc1ccc(C(=O)N2CCN(C(=O)CCCc3cn[nH]c3)CC2)cc1 | 3.5 |
| COCCn1ccnc1C1CCCN(C(=O)CSc2nnc(C)o2)C1 (stereo not given) | 1.51 |
| O=C(CC1COCCN1)N1CCCN(C2Cc3ccccc3C2)CC1 (stereo not given) | -11.6 |
| CCSc1ncc(CN2CCN(c3ccc(C#N)cc3)C(=O)C2)cn1 | 2.89 |
| COC(=O)c1ccc(Cn2cnc(C#N)n2)cc1 | 1.34 |
| Cc1nnc(CN(C)CC(=O)NCCc2ccc(F)cc2)n1C | 5.73 |
| c1ccc(CCN2CCN(C3CCOC4(CCOCC4)C3)CC2)cc1 (stereo not given) | -8.46 |
| O=S(=O)(NCc1ccnc(-n2ccnc2)c1)c1cncc(Cl)c1 | 0.0234 |
